In all, about 310,000 compounds went through this assay and about 1,200 (0.39%) were called active. No rule for the calls is given here. Not all results are given here. Measured potencies and affinities stand elsewhere.
These molecules were tested against Large T antigen (Simian virus 40) (UniProt P03070) (assay: SV40 large T antigen inhibitors, biochemical (AID 1903)). Conditions: SV40 large T antigen ATPase/helicase inhibition assay; at 20 µM; active compounds read high.
Chain of Large T antigen (Simian virus 40) (P03070 whole entry, looked up): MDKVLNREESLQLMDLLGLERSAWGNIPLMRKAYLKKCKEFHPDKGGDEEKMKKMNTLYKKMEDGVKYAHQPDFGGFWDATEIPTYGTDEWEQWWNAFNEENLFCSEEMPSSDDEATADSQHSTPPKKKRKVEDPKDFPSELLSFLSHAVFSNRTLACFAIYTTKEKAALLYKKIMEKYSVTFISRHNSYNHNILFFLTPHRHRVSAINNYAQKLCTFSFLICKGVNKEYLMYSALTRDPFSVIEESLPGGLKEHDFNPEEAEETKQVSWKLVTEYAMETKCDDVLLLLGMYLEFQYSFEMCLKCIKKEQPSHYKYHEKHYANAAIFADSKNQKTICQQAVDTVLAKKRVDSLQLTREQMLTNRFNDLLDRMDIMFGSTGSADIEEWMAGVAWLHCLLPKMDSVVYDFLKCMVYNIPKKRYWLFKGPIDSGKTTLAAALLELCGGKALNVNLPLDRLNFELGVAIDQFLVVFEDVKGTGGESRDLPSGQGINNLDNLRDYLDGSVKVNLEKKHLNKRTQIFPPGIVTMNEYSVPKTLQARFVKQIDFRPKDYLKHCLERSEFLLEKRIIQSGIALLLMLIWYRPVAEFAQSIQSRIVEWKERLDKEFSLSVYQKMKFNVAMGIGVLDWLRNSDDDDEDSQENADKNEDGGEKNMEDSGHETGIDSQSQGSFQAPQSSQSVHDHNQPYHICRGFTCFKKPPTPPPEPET

inhibition, inactive:
O=C(c1cccc(S(=O)(=O)N2CCOCC2)c1)N1CCCCCC1 0.39%
Cc1ccc(NC(=O)CN2CCc3cc4c(cc3C2C)OCCCO4)cc1 (stereo not given) 8.62%
CN1C(C(=O)Nc2ccc(OC(F)(F)F)cc2)=CC(c2ccco2)=NS1(=O)=O 8.59%
COC(=O)c1sc2cc([N+](=O)[O-])cc(SCC(C)C)c2c1N 10.4%
COc1cc(Cl)cc(C#N)c1OCC(=O)O -0.11%
CC1=CC(=Nc2c(C)n(C)n(-c3ccccc3)c2=O)C=C(C)C1=O 2.58%
CC(=O)/C(N=Nc1c(C)n(C)n(-c2ccccc2)c1=O)=C(\C)O 1.99%
CCC(C)C1=CC(=Nc2c(C)n(C)n(-c3ccccc3)c2=O)C=C(C(C)CC)C1=O (stereo not given) 4.02%
Cc1c(NCc2ccccc2O)c(=O)n(-c2ccccc2)n1C 29%
Cc1c(N=NC2=C(O)CC(C)(C)CC2=O)c(=O)n(-c2ccccc2)n1C 4.32%
Cc1c(N=Nc2ccc(O)cc2)c(=O)n(-c2ccccc2)n1C 28%
Cc1c(N=NC2=C(O)CCCC2=O)c(=O)n(-c2ccccc2)n1C -2.74%
Cc1[nH]c2ccccc2c1N=Nc1c(C)n(C)n(-c2ccccc2)c1=O 6.57%
CCNC(=O)c1c(NC(=O)C2COc3ccccc3O2)sc2c1CCCC2 (stereo not given) -3.17%
COc1ccc(/C=N/NC(=O)CNc2c(Br)cc(C)cc2Br)c(C(=O)O)c1OC -1.95%
Cc1nc(-c2nc(-c3c(C(=O)NNC(=O)Nc4cccc(Cl)c4)noc3C)cs2)cs1 8.51%
Cc1ccc(C(=O)OCC(=O)N2CC(C)CC(C)C2)cc1S(=O)(=O)N1CCOCC1 (stereo not given) -0.25%
COc1ccc(N(C(C)C(=O)Nc2ccc(S(=O)(=O)N3CCOCC3)cc2)S(C)(=O)=O)cc1 (stereo not given) 22.9%
Cc1ccc(S(=O)(=O)NNC(=O)Nc2ccc([N+](=O)[O-])cc2)c(C)c1 7.86%
NC(=O)COC(=O)CNC(=O)c1sc2ccccc2c1Cl 4.69%
c1ccc2cc(OCCOCCOc3ccc4ccccc4c3)ccc2c1 5.7%
CC1=NN(c2cccc(F)c2)C(=O)/C1=C/c1ccc(N(C)C)cc1 8.44%
CCN(CC)c1ccc(/C=C2/C(=O)ON=C2C)cc1 29.4%
Cc1oc2ccccc2c1CC(=O)NCCCN(C)C -4.93%
Cc1cc(C)n(C(=O)CNC(=O)c2ccccc2F)n1 9.87%
Cc1ccccc1NN=Nc1nc2c([nH]1)c(=O)n(C)c(=O)n2C 14.1%
Cc1ccc(NN=Nc2nc3c([nH]2)c(=O)n(C)c(=O)n3C)cc1 9.3%
OC(COc1c(F)cc(Br)cc1F)CN1CCOCC1 (stereo not given) 2.96%
O=C(CNC(=O)[C@@H]1Cc2ccccc2CN1)Nc1ccc2c(c1)OCCO2 10.2%
COCCCNC(=O)/C(C#N)=C/c1ccc(OCC(=O)O)c(OC)c1 34.6%
CCOc1cc(-c2c(C)c(C)nc(N)c2C#N)ccc1O 17.1%
COc1cc(/C=C2/C(=N)N3C(c4ccccc4)=CSC3=NC2=O)ccc1OCC(=O)O 31%
C/C=C/c1ccc(OCC(=O)O)c(OC)c1 10.3%
C/C=C/c1ccc(OCC(=O)OCC)c(OC)c1 10.1%
CC1=C(C#N)c2nc(N)c(C#N)c(C)c2/C1=C\c1ccc(C)cc1 12.2%
Cc1ccc2nc(/C(C#N)=C/c3ccc(-c4ccccc4C(=O)O)o3)[nH]c2c1 24%
Cc1ccc2c(nc3s/c(=C\c4ccc(-c5ccccc5C(=O)O)o4)c(=O)n32)c1C 21.4%
Cc1c(C(=O)Nc2ccccc2F)sc2ncn(CC(=O)N3CCCCC3)c(=O)c12 7.79%
Brc1cccc(/C=N/Nc2nc(N3CCCCC3)nc(N3CCCCC3)n2)c1 3.51%
CCOC(=O)c1ccccc1NC(=S)N1CCN(C2CCCCC2)CC1 7.91%
Cc1ccc2cccc(Oc3ncnc4scc(-c5ccc(Cl)cc5)c34)c2n1 25.5%
O=S(=O)(NCc1ccccn1)c1ccccn1 9.8%
CCn1cc(C(=O)N2CCN(c3ccccc3)CC2)c(=O)c2cc(S(=O)(=O)N3CCOCC3)ccc21 4.92%
CCOc1ccc(Br)cc1S(=O)(=O)Nc1cccnc1 11.2%
O=C(NCCc1ccccn1)C1CC(=O)N(Cc2ccccc2Cl)C1 (stereo not given) 15.4%
Brc1ccccc1-n1nnc(-c2cccnc2)n1 12.4%
CCCCN(C(=N)N1CCCCC1)c1nc(C)c([N+](=O)[O-])c(=O)[nH]1 9.69%
Nc1cc(=O)[nH]c(SCC(=O)NNC(=O)Cc2ccccc2)n1 10.8%
O=c1[nH]c(NC2CCCCC2)c([N+](=O)[O-])c(=O)[nH]1 4.57%
S=C1Cc2ccccc2C(c2ccc(Cl)cc2)N1 (stereo not given) 2.33%
Cc1ccc(NC(=O)CSc2nnc(C)c(=O)n2N)cc1 14.2%
Cc1ccc(NC(=O)CSc2nnc(-c3cnccn3)n2C)cc1C 29.7%
CCn1c(SCC(=O)Nc2ccc(F)cc2)nnc1C1CC1 3.39%
CCc1ccc(NC(=O)CSc2nnc(-c3cnccn3)n2C)cc1 14.9%
CCn1c(SCC(=O)Nc2ccc(NC(C)=O)cc2)nnc1C1CC1 12.8%
CCCCn1nnnc1SCC(=O)Nc1ccc(C)cc1 -2.62%
CCn1nnnc1SCC(=O)Nc1ccc(N(C)C)cc1 37.7%
CC(=O)Nc1ccc(NC(=O)CSc2nnc(C)c(=O)n2N)cc1 12.1%
O=C(CSc1ccc(-c2cccc([N+](=O)[O-])c2)nn1)NCc1ccccc1 11.8%
CCCc1cc(=O)oc2cc(OC3CCCCC3=O)ccc12 (stereo not given) 18.5%
O=C(O)COc1ccc2c(c1)OCCO2 -3.88%
CCOC(=O)c1sc2nc(CC(=O)OC)nc(NCCN(CC)CC)c2c1C 28.4%
Cc1cccc(NC(=O)CSc2nnc(-c3ccco3)c(-c3ccco3)n2)c1 35%
COc1ccc(NC(=O)CSc2nnc(-c3ccco3)c(-c3ccco3)n2)cc1OC 26.9%
COC(=O)/C=C1/C(=O)N/C(=N\c2nc(C)cc(C)n2)N1c1ccc(OC)cc1 3.13%
CC(=O)Nc1ccc(/C=N/NC(=O)c2cccc(S(=O)(=O)N3CCOCC3)c2)cc1 8.56%
COc1cc(/C=N/NC(=O)c2cccc(S(=O)(=O)N3CCCCC3)c2)cc(Br)c1O 10.6%
CCOc1cc(/C=N/NC(=O)c2cccc(S(=O)(=O)N3CCCC3)c2)ccc1OCC(=O)N(C)C 0.99%
O=C(N/N=C/c1cccnc1)c1cccc(S(=O)(=O)N2CCCC2)c1 17.7%
COc1cc(/C=N/NC(=O)c2cccc(S(=O)(=O)N3CCCC3)c2)cc(OC)c1O 37.9%
O=C(N/N=C/c1ccccn1)c1cccc(S(=O)(=O)N2CCCC2)c1 9.14%
C/C(CC(=O)NC1CCCCCC1)=N\NC(=O)c1cnccn1 0.37%
COC(CNC(=O)C(=O)Nc1cc2c3c(c1)CCN3C(=O)CC2)OC 6.3%
COc1ccc(Cn2c(=O)[nH]c3cc(C(=O)NC4CCN(Cc5ccccc5)CC4)ccc32)cc1 1.67%
COc1ccc(C(CNC(=O)COc2ccc(F)cc2Br)N2CCCC2)cc1 (stereo not given) 5.54%
O=c1nc2n(c3cccc(Cl)c13)CCCCC2 5.2%
Cn1c(=O)n(CC(N)=O)c(=O)c2c1nc1n2CCCN1Cc1ccccc1 5.61%
CC(C)(C)C(=O)NC(=S)Nc1ccccc1F 0.75%
CC1=NN(c2ccc(C(=O)OC(C)C)cc2)C(=O)/C1=C\C=C\c1ccco1 12.7%
CCOC(=O)c1ccc(N2N=C(C)/C(=C/C=C/c3ccco3)C2=O)cc1 21%
CC1=NN(c2ccc(Cl)c(C(=O)O)c2)C(=O)C1 27.9%
CC1=NN(c2ccccc2)C(=O)/C1=C/C=C/c1ccccc1 9.74%
CC1=NN(c2ccccc2)C(=O)/C1=C\C=C\c1ccccc1 19.4%
O=C(/C=C/c1ccco1)Nc1cc(Cl)ccc1C(=O)O 21.9%
COC(=O)c1cc(NC(=O)Cn2c(=O)cnc3ccccc32)cc(C(=O)OC)c1 24%
CCCCc1c(O)nc(SCC(=O)NC(C)(C)C)n(-c2ccccc2C)c1=O 0.223%
Cc1ccc(NC(=O)c2oc3ccccc3c2NC(=O)C2CC2)cc1 12.7%
Cc1cc(NC(=O)/C=C\C(=O)O)c([N+](=O)[O-])cc1C 9.88%
CCCn1c(N)c(C(=O)CSc2n[nH]c(-c3ccc(C)cc3)n2)c(=O)[nH]c1=O 8.37%
CC(C)C[C@H]1CN=C(Nc2ccccc2)N1CCCC1CCCC1 16.4%
Oc1ccc(/C=N\Nc2nncc(-c3ccccc3)n2)cc1 28.1%
O=c1[nH]c(=O)c2nnc(N/N=C/c3ccccc3F)nc2[nH]1 11.5%
CC(C)C(NS(=O)(=O)c1cccc2nsnc12)C(=O)Nc1nc2ccc(Cl)cc2s1 (stereo not given) 1.74%
COc1ccc(S(=O)(=O)Nc2c(C(=O)O)[nH]c3ccccc23)cc1 11.7%
COc1ccc(N2C(=O)NC(=O)C2=O)cc1 1.84%

— PubChem BioAssay AID1903 (Southern Research Specialized Biocontainment Screening …, 2009)
